Experimental data: PubChem BioAssay (Tox21)
Inconclusive results are not listed. Calls of active or inactive are those of the source. Unless noted, calls follow the shape of the full dose curve.

Assays:
[1] = Nuclear factor erythroid 2-related factor 2/antioxidant responsive element (Nrf2/ARE) small molecule agonists: qHTS cell viability counter screen in human keratinocytes (AID 1919968; active = well fitted curve in the direction sought with a large enough effect in the repeat runs; an effect the other way counts as inactive or inconclusive; also: nearly all actives have a fitted effect of over 55% in size; also: potency is read from the fitted curve at half-maximal effect)
In short: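 Viability counter-screen: KeratinoSens reporter cells, DMSO-delivered compounds, 23 h at 37 C, CellTiter-Fluor fluorescence.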

[2] = target: Gonadotropin-releasing hormone receptor (Homo sapiens) (UniProt P30968); assay: Human gonadotropin-releasing hormone receptor (GnRHR) small molecule agonists, calcium flux assay in GnRHR-HEK293 cells (AID 1920063); also: nearly all actives have a fitted effect of over 35% in size
In short: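 Tox21-format agonist screen using human GnRHR-expressing HEK293 cells and a fluorescent calcium dye; kinetic 3-min fluorescence reading after compound addition, 15-point concentration series run in triplicate.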

[3] = target: KiSS-1 receptor (Homo sapiens) (UniProt Q969F8); assay: Human kisspeptin (KISS1R) small molecule agonists, calcium flux assay in KISS1R-HEK293 cells (AID 1920064; active = well fitted curve in the direction sought with a large enough effect in the repeat runs; an effect the other way counts as inactive or inconclusive)
In short: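 Intracellular calcium mobilization in KISS1R-HEK293 cells was recorded by fluorescence (Ex/Em 480/540) for 3 min following compound addition to cells pre-loaded 1 h with calcium dye.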

[4] = p53 small molecule agonists, cell-based qHTS assay with human liver microsomes (AID 1963577)
In short: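 p53RE-bla cells, 4,000/well, compound added after 5 h, with human liver microsomes 0.5 mg/mL and NADPH 0.5 mg/mL final; 16 h at 37 C, then LiveBLAzer 2 h RT, fluorescence.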

[5] = p53 small molecule agonists, cell-based qHTS assay with rat liver microsomes (AID 1963578)
In short: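 p53RE-bla cells, 4,000/well, pre-incubated 5 h, then given compounds plus rat liver microsomes (0.5 mg/mL final) and NADPH (0.5 mg/mL final). Incubation 16 h at 37 C; beta-lactamase reporter read by LiveBLAzer fluorescence after 2 h at room temperature.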

[6] = p53 small molecule agonists, cell-based qHTS assay with human liver microsomes: qHTS cell viability counter screen (AID 1963579); also: nearly all actives have a fitted effect of over 45% in size
In short: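 p53RE-bla cells, 4,000/well, dosed 5 hours after plating, with human liver microsomes (0.5 mg/mL final) plus NADPH (0.5 mg/mL final), 16 hours at 37 C. Viability read as CellTiter-Glo luminescence after 30 min at room temperature.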

[7] = p53 small molecule agonists, cell-based qHTS assay with rat liver microsomes: qHTS cell viability counter screen (AID 1963580); also: nearly all actives have a fitted effect of over 45% in size
In short: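 HCT-116 p53RE-bla, 4,000 cells/well, 5 h pre-incubation; cpd + rat liver microsomes 0.5 mg/mL + NADPH 0.5 mg/mL (final); 16 h, 37 C; CellTiter-Glo, 30 min RT; luminescence.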

[8] = p53 small molecule agonists, cell-based qHTS assay: qHTS cell viability counter screen (AID 1963581); also: nearly all actives have a fitted effect of over 45% in size; also: potency is read from the fitted curve at half-maximal effect
In short: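 Compounds are pinned onto HCT-116 p53RE-bla cells and left 16 h at 37 C. Following the reporter FRET read, ATP is quantified by CellTiter-Glo luminescence after 30 min at room temperature.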

[9] = p53 small molecule agonists, cell-based qHTS assay (AID 1963582; active = well fitted activation curve with a large enough effect in the signal ratio in the repeat runs, not every such curve was filed as active; the % refers to the signal ratio)
In short: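 Agonist activity was scored from beta-lactamase FRET fluorescence in p53RE-bla cells treated 16 h at 37 C with compounds in DMSO, substrate incubation being 2 h at room temperature.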

[10] = target: 5-hydroxytryptamine receptor 2A (Homo sapiens) (UniProt P28223); assay: 5-hydroxytryptamine receptor 2A (HTR2A) small molecule antagonists, cell-based qHTS assay (AID 1963586); also: nearly all actives have a fitted effect of over 45% in size
In short: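 Antagonist-mode intracellular calcium assay: DOI (4 nM) added after 5 min compound pre-incubation at room temperature to dye-loaded HTR2A-CHO cells. Fluorescence followed for 3 min, sampled every second.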

[11] = target: 5-hydroxytryptamine receptor 2A (Homo sapiens) (UniProt P28223); assay: 5-hydroxytryptamine receptor 2A (HTR2A) small molecule agonists, cell-based qHTS assay (AID 1963587); also: nearly all actives have a fitted effect of over 30% in size
In short: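 Kinetic calcium-flux fluorescence (2 min, 1 sec intervals) after compound addition in agonist mode. HTR2A-CHO cells were cultured 18 h, then dye-loaded 1 h at 37 C.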

[12] = target: Muscarinic acetylcholine receptor M1 (Homo sapiens) (UniProt P11229); assay: Cholinergic receptor muscarinic 1 (CHRM1) small molecule antagonists, cell-based qHTS assay (AID 1963588); also: nearly all actives have a fitted effect of over 40% in size
In short: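 CHRM1-CHO calcium-flux assay, antagonist mode. Cells were seeded 18 h, dye-loaded 1 h at 37 C and given compound for 5 min at RT, then acetylcholine was added at 50nM. FDSS fluorescence was read 3 min; 15 concentrations, three runs.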

[13] = cAMP Responsive Elements (CRE) small molecule agonists, cell-based qHTS assay (AID 1963590)
In short: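 FRET-based beta-lactamase readout (LiveBLAzer B/G, 2 h RT) quantified CRE activation in HEK 293T CRE-bla cells after 3 h treatment with DMSO-dissolved compounds.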

[14] = cAMP Responsive Elements (CRE) small molecule antagonists, cell-based qHTS assay (AID 1963591; active = well fitted inhibition curve with a large enough effect in the signal ratio in the repeat runs, not every such curve was filed as active; the % refers to the signal ratio)
In short: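 qHTS in CRE-bla HEK 293T cells: compound in DMSO, then 0.25 uM NKH477 (final), 3 h at 37 °C/5% CO2; beta-lactamase FRET read-out after 2 h substrate incubation.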

[15] = target: D(2) dopamine receptor (Homo sapiens) (UniProt P14416); assay: Dopamine D2 receptor (DRD2) small molecule agonists, cell-based qHTS assay (AID 1963594); also: nearly all actives have a fitted effect of over 35% in size
In short: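 cAMP accumulation in DRD2-HEK293 cells measured by HTRF after 1 h detection; compounds added 10 min before NKH477 (200nM […]) forskolin-analogue stimulation, 30 min at room temperature, with Ro20-1724 present at 0.1 mM final.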

[16] = target: D(2) dopamine receptor (Homo sapiens) (UniProt P14416); assay: Dopamine D2 receptor (DRD2) small molecule antagonists, cell-based qHTS assay (AID 1963595; active = well fitted inhibition curve with a large enough effect in the signal ratio in the repeat runs, with a control signal flat; the % refers to the signal ratio)
In short: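 Human DRD2 antagonist qHTS measuring cAMP by HTRF. The cells are exposed to compound for 10 min, then to NKH477 (200 nM) and quinpirole (12 nM) for 30 min at RT, with Ro20-1724 (0.1 mM) present throughout.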

[17] = G protein-coupled receptor (GPCR) small molecule agonists, calcium flux assay: HEK293 wild type cell line counter screen (AID 1920065)
In short: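 In this agonist-mode screen, ATP is the positive control and DMSO the vehicle. Cells grow 18 h before a 1 h dye incubation at 37 C; signal is taken at Ex/Em 480/540 over 3 min.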

[18] = target: Muscarinic acetylcholine receptor M1 (Homo sapiens) (UniProt P11229); assay: Cholinergic receptor muscarinic 1 (CHRM1) small molecule agonists, cell-based qHTS assay (AID 1963589); also: nearly all actives have a fitted effect of over 35% in size
In short: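 Stable CHRM1-CHO cells (human receptor) were incubated 18 h, dye-loaded for 1 h at 37 C and exposed to test compounds for agonist activity, with calcium-dependent fluorescence followed kinetically.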

[19] = target: Beta-2 adrenergic receptor (Homo sapiens) (UniProt P07550); assay: Adrenergic beta2 receptor (ADRB2) small molecule antagonists, cell-based qHTS assay (AID 1963592); also: nearly all actives have a fitted effect of over 50% in size; also: potency is read from the fitted curve at half-maximal effect; as to activity change, negative = inhibition: series mostly up to about 92 µM
In short: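 Cells (CHO, stable ADRB2 overexpression) incubated 18-20hr at 37C; compounds added from DMSO; agonist mix (1nM isoproterenol, 100uM IBMX, 25uM Ro-20-1724) added; 0.5hr RT; d2-cAMP and anti-cAMP-cryptate added; 1hr RT; 665/615 nm read.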

[20] = target: Beta-2 adrenergic receptor (Homo sapiens) (UniProt P07550); assay: Adrenergic beta2 receptor (ADRB2) small molecule agonists, cell-based qHTS assay (AID 1963593);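 also: CHO cells stably overexpressing human ADRB2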
In short: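 CHO cells stably over-expressing ADRB2 were plated overnight at 37C, then dosed with compounds plus a stimulation mix containing 100uM IBMX and 25uM Ro-20-1724 for 0.5hr at room temperature. cAMP was measured by HTRF competition, 1hr.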
% is scaled to controls: 0 for no effect and ±100 for the full control effect.

Chain of 5-hydroxytryptamine receptor 2A (Homo sapiens) (P28223 whole entry, looked up): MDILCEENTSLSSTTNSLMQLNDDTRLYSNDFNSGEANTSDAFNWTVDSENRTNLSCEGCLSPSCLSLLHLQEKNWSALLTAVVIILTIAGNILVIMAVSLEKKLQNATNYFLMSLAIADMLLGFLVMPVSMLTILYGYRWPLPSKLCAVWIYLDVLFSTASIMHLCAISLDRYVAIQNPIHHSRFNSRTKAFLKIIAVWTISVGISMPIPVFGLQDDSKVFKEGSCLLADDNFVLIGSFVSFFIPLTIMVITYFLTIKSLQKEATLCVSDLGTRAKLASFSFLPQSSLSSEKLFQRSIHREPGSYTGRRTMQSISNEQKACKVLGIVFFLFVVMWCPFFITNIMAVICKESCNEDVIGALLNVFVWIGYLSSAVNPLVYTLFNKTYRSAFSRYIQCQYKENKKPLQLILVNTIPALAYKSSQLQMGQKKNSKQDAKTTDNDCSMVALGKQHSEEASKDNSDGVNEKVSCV
Chain of KiSS-1 receptor (Homo sapiens) (Q969F8 whole entry, looked up): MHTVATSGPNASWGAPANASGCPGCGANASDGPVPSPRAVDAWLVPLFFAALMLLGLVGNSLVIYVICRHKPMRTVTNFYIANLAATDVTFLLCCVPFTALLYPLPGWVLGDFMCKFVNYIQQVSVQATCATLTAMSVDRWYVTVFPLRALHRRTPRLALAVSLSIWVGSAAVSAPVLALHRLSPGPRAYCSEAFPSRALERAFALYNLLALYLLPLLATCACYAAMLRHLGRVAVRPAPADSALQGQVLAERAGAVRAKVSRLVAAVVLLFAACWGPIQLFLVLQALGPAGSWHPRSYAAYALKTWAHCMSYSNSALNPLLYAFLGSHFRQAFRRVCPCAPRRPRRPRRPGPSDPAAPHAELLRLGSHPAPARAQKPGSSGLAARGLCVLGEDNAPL
Chain of Muscarinic acetylcholine receptor M1 (Homo sapiens) (P11229 whole entry, looked up): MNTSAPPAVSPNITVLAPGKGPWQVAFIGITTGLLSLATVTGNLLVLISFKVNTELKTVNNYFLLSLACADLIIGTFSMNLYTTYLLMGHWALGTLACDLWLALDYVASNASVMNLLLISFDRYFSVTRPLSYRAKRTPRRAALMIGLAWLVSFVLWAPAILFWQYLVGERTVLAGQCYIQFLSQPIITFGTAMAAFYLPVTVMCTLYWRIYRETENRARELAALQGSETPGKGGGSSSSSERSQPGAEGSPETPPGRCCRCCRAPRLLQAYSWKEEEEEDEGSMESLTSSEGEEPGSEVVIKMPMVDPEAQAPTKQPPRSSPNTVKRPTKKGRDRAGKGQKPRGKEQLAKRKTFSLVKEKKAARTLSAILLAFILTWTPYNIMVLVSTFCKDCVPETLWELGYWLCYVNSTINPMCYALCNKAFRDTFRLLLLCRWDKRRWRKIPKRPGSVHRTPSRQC
Chain of D(2) dopamine receptor (Homo sapiens) (P14416 whole entry, looked up): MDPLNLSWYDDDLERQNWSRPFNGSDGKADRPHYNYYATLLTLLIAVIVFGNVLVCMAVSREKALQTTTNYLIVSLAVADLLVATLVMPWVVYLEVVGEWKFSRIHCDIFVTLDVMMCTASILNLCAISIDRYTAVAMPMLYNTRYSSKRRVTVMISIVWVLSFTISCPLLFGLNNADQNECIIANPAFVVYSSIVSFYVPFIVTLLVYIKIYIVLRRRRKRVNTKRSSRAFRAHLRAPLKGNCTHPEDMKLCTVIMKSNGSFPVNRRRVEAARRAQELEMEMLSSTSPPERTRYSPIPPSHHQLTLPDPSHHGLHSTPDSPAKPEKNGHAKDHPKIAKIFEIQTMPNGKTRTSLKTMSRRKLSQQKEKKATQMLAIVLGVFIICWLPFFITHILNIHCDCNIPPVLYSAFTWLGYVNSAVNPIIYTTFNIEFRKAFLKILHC
Chain of Beta-2 adrenergic receptor (Homo sapiens) (P07550 whole entry, looked up): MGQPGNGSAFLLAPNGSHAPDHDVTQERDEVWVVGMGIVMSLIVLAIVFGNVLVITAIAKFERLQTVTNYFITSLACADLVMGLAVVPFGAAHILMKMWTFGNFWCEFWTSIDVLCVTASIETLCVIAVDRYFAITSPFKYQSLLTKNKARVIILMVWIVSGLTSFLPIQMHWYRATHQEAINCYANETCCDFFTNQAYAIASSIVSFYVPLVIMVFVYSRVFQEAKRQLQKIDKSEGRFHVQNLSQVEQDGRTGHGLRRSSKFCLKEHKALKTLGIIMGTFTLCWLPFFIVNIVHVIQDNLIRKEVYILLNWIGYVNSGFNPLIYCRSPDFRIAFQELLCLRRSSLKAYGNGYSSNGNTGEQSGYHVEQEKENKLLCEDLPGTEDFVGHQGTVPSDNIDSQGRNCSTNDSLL
Chain of Gonadotropin-releasing hormone receptor (Homo sapiens) (P30968 whole entry, looked up): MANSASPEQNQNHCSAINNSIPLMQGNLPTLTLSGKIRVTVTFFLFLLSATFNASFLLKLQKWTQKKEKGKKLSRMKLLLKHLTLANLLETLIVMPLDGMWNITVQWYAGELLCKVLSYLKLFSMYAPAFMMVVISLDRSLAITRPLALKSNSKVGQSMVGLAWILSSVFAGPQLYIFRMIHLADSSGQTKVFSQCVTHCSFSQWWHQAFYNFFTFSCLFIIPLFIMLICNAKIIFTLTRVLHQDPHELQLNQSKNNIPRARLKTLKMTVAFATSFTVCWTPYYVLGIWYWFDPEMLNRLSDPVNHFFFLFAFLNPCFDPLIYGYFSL

CCc1c(C)cc(N)c(CC)c1N
inactive: Potency [1] | Potency [2] | Potency [3] | Potency [4] | Potency [5] | Potency [6] | Potency [7] | Potency [8] | Potency [9] | Potency [10] | Potency [11] | Potency [12] | Potency [13] | Potency [14] | Potency [15] | Potency [16]

CN(C)CCCCCCN(C)C
inactive: Potency [1] | Potency [2] | Potency [3] | Potency [17] | Potency [10] | Potency [11] | Potency [12] | Potency [18] | Potency [13] | Potency [14] | Potency [19] | Potency [20] | Potency [15] | Potency [16]

COc1ccnc(CS(=O)c2nc3cc(OC(F)F)ccc3[nH]2)c1OC (configuration not stated)
inactive: Potency [1] | Potency [2] | Potency [3] | Potency [17] | Potency [6] | Potency [7] | Potency [13] | Potency [19] | Potency [20] | Potency [15] | Potency [16]

CCCNCC(O)COc1ccccc1C(=O)CCc1ccccc1 (configuration not stated)
active: Potency [19] 0.841 µM
inactive: Potency [1] | Potency [2] | Potency [3] | Potency [17] | Potency [9] | Potency [13] | Potency [14] | Potency [15] | Potency [16]

CC(C)NC(=O)NC(C)C
inactive: Potency [1] | Potency [2] | Potency [3] | Potency [17] | Potency [7] | Potency [8] | Potency [10] | Potency [11] | Potency [12] | Potency [18] | Potency [13] | Potency [14] | Potency [19] | Potency [15] | Potency [16]

CC(CN=Cc1ccccc1O)N=Cc1ccccc1O (configuration not stated)
inactive: Potency [1] | Potency [2] | Potency [3] | Potency [17] | Potency [7] | Potency [8] | Potency [9] | Potency [12] | Potency [18] | Potency [13] | Potency [19] | Potency [20] | Potency [15] | Potency [16]

C=C1C(C)(C)[C@@]2(Cl)C(Cl)[C@]1(Cl)C(Cl)(Cl)C2(Cl)Cl (some centres not stated)
inactive: Potency [2] | Potency [3] | Potency [17] | Potency [7] | Potency [10] | Potency [11] | Potency [12] | Potency [18] | Potency [19] | Potency [15] | Potency [16]
active: Potency [1] 47.7 µM | Potency [8] 40 µM

O=CO
inactive: activity change, negative = cytotoxicity [1] 0.89% [at 8.39 µM] | activity change [2] 0% [at 5.22 µM, hits give high values] | activation [3] 4.55% [at 6.97 µM] | activation [17] -0.0753% [at 5.23 µM] | activity change, negative = cytotoxicity [6] -2.15% [at 5.99 µM] | activity change, negative = cytotoxicity [8] -6.99% [at 5.99 µM] | activity, negative = inhibition [10] 0.711% [at 5.62 µM] | activation [11] 0.778% [at 7.02 µM] | activity, negative = inhibition [12] 7.62% [at 5.58 µM] | activation [18] -0.0923% [at 6.97 µM] | activation [13] 0.47% [at 8.39 µM] | activity change, negative = inhibition [14] -5.34% [at 8.39 µM] | activity change, negative = inhibition [19] 1.71% [at 8.39 µM] | activation [15] 0.218% [at 8.39 µM] | activity change, negative = inhibition [16] -7.6% [at 8.38 µM]

C1CCC2(CCCCO2)OC1
inactive: Potency [1] | Potency [2] | Potency [3] | Potency [17] | Potency [8] | Potency [10] | Potency [11] | Potency [12] | Potency [18] | Potency [13] | Potency [19] | Potency [20] | Potency [15] | Potency [16]
